A selection: hits, their analogues and other compounds. The true share with any hit is near 7.5%.
Rab9 promoter act: qHTS Assay for Rab9 Promoter Activators; Huh7 Rab9 promoter-luciferase reporter, luminescence, 24 h; Potency, µM (top dose mostly 9.22 µM), usual class: activators; 320,000 compounds, 2.8% hits; further: nearly all actives have a fitted effect of over 60% in size
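Quantitative HTS format; Huh7 Rab9-luciferase reporter cells (1500/well) receive compound 2 h post-plating, incubate 24 h at 37 °C, then get luciferase reagent for 10 min before luminescence reading.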
SMN2 splice enh: qHTS Assay for Enhancers of SMN2 Splice Variant Expression | HEK293 SMN2-luciferase splicing reporter, luminescence, 30-36 h | Potency, µM (titrated, usually from 46.1 µM), most hits filed as activators | 210,000 compounds, 2.8% hits | AID 1458, 2008; further: nearly all actives have a fitted effect of over 55% in size
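qHTS luciferase splicing reporter: luminescence rises when SMN2 exon 7 is included in transfected HEK293 cells. Compound exposure lasted 30-36 h at 37C, with 4.5 mM final sodium butyrate as control, followed by a ONE-Glo read.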
Luc counter: Counterscreen for Luciferase (Kinase-Glo TM) Inhibition | Luciferin 4-monooxygenase (Photuris pensylvanica), Q27757 | Kinase-Glo luciferase, ATP luminescence, 8 min | Potency, µM (highest dose often 38.3 µM), usual class: inhibitors | 200,000 compounds, 0.28% hits; further: nearly all actives have a fitted effect of over 60% in size
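Luminescence was the read-out, taken after 8-minute incubation at ambient temperature. Luciferase turned over luciferin with 10 uM ATP in imidazole pH 7.2 buffer containing KCl, MgCl2, Tween 20 and BSA.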
NPC1 promoter act: qHTS Assay for NPC1 Promoter Activators | Huh7 NPC1 promoter luciferase reporter, 24 h | Potency, µM (doses to about 9.22 µM), actives largely listed as activators | 320,000 compounds, 2.4% hits | AID 485313, 2010; further: nearly all actives have a fitted effect of over 60% in size
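Compounds in DMSO were transferred onto Huh7 NPC1-luciferase reporter cells pre-incubated 2 h; after 24 h at 37 °C, Amplite reagent was dispensed and luminescence recorded 10 min later.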
ELG1 genotox: qHTS screen for small molecules that induce genotoxicity in human embryonic kidney (HEK293T) cells expressing luciferase-tagged ELG1; HEK293T ELG1-luciferase reporter, luminescence, 16 h; Potency, µM (series often up to 46 µM), hits mostly activators; 330,000 compounds, 1.3% hits; AID 504466, 2011; further: nearly all actives have a fitted effect of over 60% in size
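DMSO vehicle served as control against compound-treated ELG1-luciferase HEK293T cells; exposure lasted 16 hr at 37 °C and 5% CO2, followed by ONE-Glo luminescence detection after 30 min.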
FLuc modulator: qHTS profiling assay for firefly luciferase inhibitor/activator using purifed enzyme and Km concentrations of substrates (counterscreen for miR-21 project); purified FLuc, Km substrates, luminescence inhibition; AID 588342, 2011; Luciferin 4-monooxygenase (Photinus pyralis), P08659; 360,000 compounds, 6.9% hits; Potency, µM (doses to about 57.5 µM), usual class: inhibitors; further: nearly all actives have a fitted effect of over 55% in size
Target sequence (P08659 whole entry, looked up): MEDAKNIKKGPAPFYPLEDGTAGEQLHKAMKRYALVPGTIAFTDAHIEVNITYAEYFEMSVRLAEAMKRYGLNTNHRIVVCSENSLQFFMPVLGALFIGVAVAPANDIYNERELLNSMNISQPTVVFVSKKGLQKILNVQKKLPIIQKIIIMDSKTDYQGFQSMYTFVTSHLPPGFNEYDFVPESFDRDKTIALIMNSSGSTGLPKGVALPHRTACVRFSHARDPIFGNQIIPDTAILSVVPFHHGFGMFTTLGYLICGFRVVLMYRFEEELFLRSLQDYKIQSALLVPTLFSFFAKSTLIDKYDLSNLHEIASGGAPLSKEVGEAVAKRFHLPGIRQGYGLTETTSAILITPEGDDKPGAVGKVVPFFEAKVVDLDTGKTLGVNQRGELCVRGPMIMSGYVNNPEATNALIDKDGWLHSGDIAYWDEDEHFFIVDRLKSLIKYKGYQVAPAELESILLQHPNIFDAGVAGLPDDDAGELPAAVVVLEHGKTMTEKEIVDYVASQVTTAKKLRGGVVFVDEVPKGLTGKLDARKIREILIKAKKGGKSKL
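Purified P. pyralis luciferase, 10 nM final, with Km-level 10 uM D-luciferin and 10 uM ATP in 50 mM Tris acetate pH 7.5, 10 mM Mg acetate, 0.01% Tween-20, 0.05% BSA; 6-point qHTS titration about 60 µM downward; luminescence read.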
A number is an active result; . = inactive; ? = inconclusive; / = not tested or not shown; [ ] = dose if it differs, or a comment. The call rests on the fitted dose curve; in most records, active means well fitted curve in the direction sought with a large enough effect; inconclusive means small, poorly fitted or top-dose-only effect, or another doubt; inactive means no such curve, though single readings can be large; an effect the other way counts as inactive or inconclusive.

SMILES	Rab9 promoter act	SMN2 splice enh	Luc counter	NPC1 promoter act	ELG1 genotox	FLuc modulator
O=C(Nc1nc(-c2ccc(Cl)s2)cs1)c1ccco1	3.16µM	?	.	?	?	15.1µM
CCc1ccc(NC(=O)C(=O)c2ccccc2NC(C)=O)cc1	2.8µM	/	/	1.6µM	?	?
CC1Cc2ccccc2N1C(=O)CSc1nc2ccc(NC(=O)COc3ccccc3)cc2s1 (stereo unspecified)	/	/	/	/	/	.
CC(C)Oc1ccc(C(=O)Nc2ccc3c(c2)n(C)c(=O)n3C)cc1	.	/	/	.	23µM	12µM
O=C(N/N=C/c1ccc([N+](=O)[O-])o1)c1cn(-c2ccccc2)nc1-c1ccc(Cl)cc1	.	.	.	.	.	.
CC(C)(C)NC(=O)CSc1ncccc1-c1nc2ccccc2[nH]1	.	/	/	.	.	24µM
Cc1nc(-c2cccc(NC(=O)c3cc4cc(Br)ccc4oc3=O)c2)cs1	.	.	.	.	.	.
O=C(OCC(=O)N1CCCCC1)c1c[nH]c2ccccc12	?	/	/	.	?	17µM
Cc1ccc(-c2nc3cccnc3s2)cc1NS(=O)(=O)c1ccc2c(c1)CCCC2	.	.	.	.	.	.
COc1ccc(C(=O)Nc2ccc(OCc3cc(=O)n4ccccc4n3)cc2)cc1	/	/	/	/	/	.
COc1cccc(C(=O)Nc2ccc3nc(SCC(=O)N4CCOCC4)sc3c2)c1	/	/	/	/	/	15µM
c1ccc2cc(-c3cc(-c4cc(-c5ccc6ccccc6c5)on4)no3)ccc2c1	/	?	.[7.66 µM]	/	/	/
Cc1ccc2nc(-c3ccc(NC(=O)COc4ccc(Br)cc4Br)cc3)sc2c1	/	2.8µM	/	/	/	2.1µM
Cc1cccc(CC(=O)NCCc2csc(-c3ccc(C(F)(F)F)cc3)n2)c1	/	/	/	/	/	.
Cc1cc(N=NC(=O)c2ccccc2O)c2ccccc2c1O	3.2µM	.	.	?	.	11µM
COc1ccc(C(=O)Nc2nc3nccc(-c4ccccc4)n3n2)cc1	.	.	.	.	.	9.53µM
CCOc1cc(-c2noc(-c3cccnc3)n2)ccc1OC	.	.	.	.	.	.
Brc1ccc(-c2csc(N3CCc4ccccc4C3)n2)cc1	.	.	.	.	.	?
COc1ccc(-c2nnc(SCC(=O)Oc3ccc(C)cc3)o2)cc1	.	.	.	.	.	?
O=C(Nc1ccc(Cl)cc1)N1CCOC12CCC1(CC2)OCCO1	.	.	.	.	.	17µM
C/C(=N\NC(=O)c1cccc2ccccc12)c1ccccn1	.	/	/	.	?	?
CCCN(C(=O)c1ccco1)c1nnc(-c2ccccc2C)s1	?	/	.	.	?	12µM
Cc1ccc(NC(=O)n2ccc(-c3ccc(-n4ccnc4)cc3)n2)cc1	4µM	13µM	.	?	.	?
COc1ccccc1CNc1ncnc2ccc(-c3cccnc3)cc12	/	.	.	/	/	/
CS(=O)(=O)c1ccc(Cl)c(NC(=O)COC(=O)CNC(=O)c2sc3ccccc3c2Cl)c1	.	/	/	.	.	15.1µM
SMILES	Rab9 promoter act	SMN2 splice enh	Luc counter	NPC1 promoter act	ELG1 genotox	FLuc modulator
COc1ccc(NC(=O)Nc2ccc(CC(=O)O)cc2)cc1	.	.	.	.	.	13µM
CC(=O)Nc1ccc(NC(=O)c2cc3c(=O)n(Cc4cccnc4)ccc3nc2C)cc1	/	/	/	/	/	.
Cc1ccc(NC(=O)COc2ccccc2C(=O)NCCc2ccccc2)cc1	.	/	/	.	.	21µM
CC(=O)OCC(=O)[C@@]1(O)[C@H](C)C[C@@H]2[C@H]3CCC4=CC(=O)C=C[C@]4(C)[C@]3(F)[C@@H](O)C[C@@]21C	/	.	.	/	/	/
CS(=O)(=O)n1nc(OC(=O)c2cccc3ccccc23)cc1N	.	.	.	.	.	17µM
Cc1ccc(N2C(=O)CS(=O)(=O)C23C(=O)N(Cc2ccc(Cl)cc2)c2ccccc23)cc1C (stereo unspecified)	/	/	/	/	/	.
CN(C)c1ccc(C(CNC(=O)c2c(F)cccc2Cl)N2CCOCC2)cc1 (stereo unspecified)	/	/	/	/	/	.
Cc1ccc(-c2onc3ccc(C=O)cc23)cc1	?	?	.	?	5.17µM	?
Cc1cc(C(=O)CSc2nncn2C)c(C)n1-c1ccccc1	0.45µM	11µM	.	2µM	.	8.5µM
CCC(=O)Nc1ccc2c(c1)ncn2-c1ccccc1C	.	.	.	.	.	.
COc1cccc(CNC(=O)CN(c2cc(C)cc(C)c2)S(=O)(=O)c2c(C)noc2C)c1	3.5µM	.	.	.	.	.
COc1cc(NC(=O)c2ccc3c(Cl)c4c(nc3c2)CCC4)cc(OC)c1OC	/	.	/	/	/	?
CC1(OC(=O)c2ccco2)C(=O)C2=COC(C3CC3)=CC2=C(Br)C1=O (stereo unspecified)	/	.	.	/	/	/
CC(C)Oc1ccc(CNC(=O)C2COc3ccccc3C2)cc1 (stereo unspecified)	/	/	/	/	/	.
CCCCCCC(=O)c1c(C)[nH]c(C(=O)OCC)c1C	.	?	.	.	14.1µM	?
O=C(c1ccccc1)c1ccc(O)cc1O	.	/	/	.	.	?
CCC(C(=O)Nc1ccccc1)n1nc(-c2cc(C)ccc2C)ccc1=O (stereo unspecified)	/	.	/	/	/	.
Nc1nnc(SCc2cn3cc(Cl)ccc3n2)s1	3.98µM	?	.	?	?	?
COC(OC)c1ccnc(-c2ccc(OC(=O)c3cccs3)cc2)n1	.	.	.	.	.	21µM
CCOc1ccc(/C=C/C(=O)CCC(=O)O)cc1	0.71µM	/	.	?	?	1.1µM
CC(C)CC(NC(=O)C1CCCCC1)C(=O)Nc1cccc(C(F)(F)F)c1 (stereo unspecified)	/	.	/	/	/	.
COc1ccc(S(=O)(=O)N(CCc2ccccc2)CC(=O)Nc2ccc(C)c(C)c2)cc1OC	/	.	/	/	/	.
CC1=Nc2ccc(C)cc2/C1=C/c1c(N)n2c(S(=O)(=O)C(C)C)nsc2nc1=O	.	.	.	.	.	?
Cc1cc(Br)ccc1OCC(=O)NNC(=O)c1cnccn1	.	.	.	.	.	16.9µM
CCCCc1nc2cc(C(=O)N3CCC(O)CC3)ccc2o1	2µM	/	/	1.6µM	?	11µM
CCCCOC(=O)c1ccc(NC(=O)c2ocnc2C)cc1	.	.	.	.	.	16.9µM
Cc1ccc(S(=O)(=O)c2nnn3c2nc(N(C)Cc2ccccc2)c2cc(Cl)ccc23)cc1C	/	.	/	/	/	.
CCOc1ccc(/C=C/C(=O)Oc2ccc(OC)cc2)cc1	.	/	/	.	.	?
COc1ccc(-c2cn3c(C)c(C(=O)Nc4cccc(NC(C)=O)c4)sc3n2)cc1	.	.	.	.	.	9.53µM

High-throughput results as filed in PubChem.
